Test results: PubChem BioAssay AID584 (National Center for Advancing Translational Sciences (NCATS), 2007)
About 65 (0.09%) of roughly 71,000 compounds were called active. For the sample, actives were picked, then their nearest neighbours and some compounds at random. A number with no mark means an inactive call. Calls come from the whole dose curve; as a rule, active = well fitted curve in the direction sought with a large enough effect; inconclusive = small, poorly fitted or top-dose-only effect; inactive = flat fitted curve, though single readings scatter.

These molecules were tested against Beta-lactamase (Escherichia coli (strain K12)) (UniProt P00811) (assay: Promiscuous and Specific Inhibitors of AmpC Beta-Lactamase (assay with detergent)). Settings: purified AmpC, nitrocefin hydrolysis with detergent; series mostly up to 28.7 µM; activity change, negative = inhibition: at the top concentration.
Experimental: NIH Molecular Libraries Screening Centers Network [MLSCN]
NIH Chemical Genomics Center [NCGC]
PI Name: Shoichet, Brian K.
This aggregation profiling approach exploits the sensitivity of aggregate formation to detergent. Inhibition of b-lactamase is measured in the presence and absence of 0.01% Triton X-100. This particular assay had the prescence of 0.01% Triton X-100. See Pubchem assay "Promiscuous and Specific Inhibitors of AmpC Beta-Lactamase (assay without detergent)" for related screen. Compounds that inhibit only in the absence of detergent are considered likely promiscuous aggregators.
A screen of 1,030 compounds was performed in Brian Shoichet's lab in 96-well format. AmpC activity was measured by following the absorbance at 480 nm. Nitrocefin is a chromogenic substrate: while nitrocefin is yellow (lmax 390 nm), the product of its hydrolysis is red (lmax 486 nm, 17,000 M-1). AmpC beta lactamase was provided by Brian Shoichet and Brian Feng, UCSF.
NCGC Assay Protocol Summary:
20 mM phosphate buffer, pH 7.0
Triton X-100: No Detergent screen: 0.0001%, Detergent screen: 0.01%.
Buffer in columns 3 and 4 as negative control (no enzyme).
5.3 nM AmpC in columns 1, 2, 5-48. Titration of UCSF compound 9 control (from 10 mM, then 1:2) pin-transferred to column 2. Column 1 is neutral (100% activity).
Six uL of reagents were dispensed to 1536-well Greiner black clear bottom plates. Compounds and controls (23 nL) were transferred via Kalypsys PinTool. The plates were incubated for 15 min at room temperature, and then 2 uL of 800 uM solution of nitrocefin was added to start the reaction. The plates were immediately transferred to and read every 20 seconds for 4 min on ViewLux (Perkin-Elmer) High-throughput CCD imager using 480 nm absorbance protocol. During dispense, reagent bottles were kept submerged into 4 deg C water bath.
Keywords: NIH Roadmap, MLSCN, MLI, MLSMR, qHTS, NCGC, AmpC Beta-Lactamase, Aggregation
% is set by controls: 0 for no effect and ±100 for the full control effect; potency is the fitted concentration of half-maximal effect.

Sequence of Beta-lactamase (Escherichia coli (strain K12)) (P00811 whole entry, looked up): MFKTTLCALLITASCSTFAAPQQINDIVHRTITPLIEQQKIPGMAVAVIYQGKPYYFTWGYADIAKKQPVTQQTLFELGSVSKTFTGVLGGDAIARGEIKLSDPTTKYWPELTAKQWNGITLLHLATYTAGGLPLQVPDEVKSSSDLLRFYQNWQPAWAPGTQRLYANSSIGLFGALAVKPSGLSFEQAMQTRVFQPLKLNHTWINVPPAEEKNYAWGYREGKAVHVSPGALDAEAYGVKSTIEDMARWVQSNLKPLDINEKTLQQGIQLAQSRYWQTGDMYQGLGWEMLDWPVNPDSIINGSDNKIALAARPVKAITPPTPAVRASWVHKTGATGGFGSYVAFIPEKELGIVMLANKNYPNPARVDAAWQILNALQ

SMILES | activity change, negative = inhibition | Potency
Nc1nonc1-c1noc(-c2ccc(Br)o2)n1 | inactive | 
CO[C@@H]1/C=C\O[C@]2(C)Oc3c(C)c(O)c4c(O)c(c(CN(C)C)c(O)c4c3C2=O)NC(=O)/C(C)=C\C=C[C@@H](C)[C@@H](O)[C@H](C)[C@@H](O)[C@H](C)[C@H](OC(C)=O)[C@@H]1C | -4.9% [at 5.75 µM] | 
CCOc1ccc2nc(NCCNS(=O)(=O)c3ccccc3)c(C#N)cc2c1 | 7.14% | 
O=C(CN1C(=O)CCC1=O)Nc1ccc(S(=O)(=O)N2CCOCC2)cc1 | -0.675% | 
CC(C)(O/N=C(\C(=O)N[C@@H]1C(=O)N2C(C(=O)[O-])=C(C[n+]3ccccc3)CS[C@@H]12)c1csc(N)n1)C(=O)O |  | 3.98 µM (active)
Cc1ccc(N2C(=O)c3oc4ccccc4c(=O)c3C2c2cccnc2)nc1 (stereo not given) | 12.4% | 
Clc1ccc(CSc2nnc([C@@H]3CCCN3)o2)cc1 | -2.42% | 
Cc1ccc(F)cc1NC(=O)c1ccc2c(c1)OCO2 | -1.21% | 
CCCN(CCC)CCNC(=O)c1cc2c(C)nc3ccccc3c2o1 | 9.75% | 
O=C1N(Cc2ccc3c(c2)OCO3)c2ccccc2C1(O)c1c[nH]c2ccccc12 (stereo not given) | 1.62% | 
COC(=O)c1nc(NC(=O)c2ccc(Cl)cc2)n[nH]1 | 1.67% | 
CCCC(=O)C1=C(N(C)c2ccccc2)CC(C)(C)C(C(=O)OC)C1=O (stereo not given) | -2.7% | 
CCOC(=O)CSc1nnc(CNc2nc(-c3ccccc3)cs2)n1C | 6.67% | 
CC(C)c1cc(C(=O)O)on1 | -6.27% | 
Cc1cn(C2C=CC(CO)O2)c(=O)[nH]c1=O (stereo not given) | -3.11% | 
Clc1ccc(Nc2nc(-c3cccs3)cs2)nc1 | -2.26% | 
COc1cc(Br)cc(/C=N/c2ncn[nH]2)c1O | -0.505% | 
COC(=O)[C@@]1(Cc2ccccc2)[C@H]2c3cc(C(=O)N4CCCC4)n(Cc4ccc(C)o4)c3C[C@H]2CN1C(=O)c1ccccc1 | -3.5% | 
CC/C(=N\O)C(C)(C)/[N+]([O-])=C/c1ccc(Br)cc1 | inactive | 
Cc1ccc(S(=O)(=O)N2CCOCC2)cc1C(=O)NCc1ccc(F)cc1 | -4.01% | 
O=C1c2oc3ccc(Br)cc3c(=O)c2C(c2cccc(F)c2)N1CCO (stereo not given) | -4.42% | 
CS(=O)(=O)NCc1ccc(C(=O)NCc2ccccc2)cc1 | -4.11% | 
COc1ccc(-n2ncc3c(N4CCCc5ccccc54)ncnc32)cc1 | -4.66% | 
COc1ccc2occ(C(=O)c3ccc(N=C(C)N(C)C)cc3)c2c1 | -1.09% | 

SMILES | activity change, negative = inhibition | Potency
CCOc1cc2[nH]c(=S)n(CCCN3CCCC3=O)c(=O)c2cc1OCC | -1.69% | 
CCC(=O)c1ccc(OCC(O)CN2C(=O)NC(C)(C)C2=O)cc1 (stereo not given) | 10.9% | 
O=C1CCc2cc(S(=O)(=O)N3CCC(C(=O)NCc4ccccc4Cl)CC3)ccc2N1 | 11.6% | 
COc1cccc(-n2c(SCC(=O)NC3CCCCC3)nc3n[nH]c(C)c3c2=N)c1 | 3.34% | 
CC(C)(O)[C@H]1[C@H]2OC(=O)[C@@H]1[C@]1(O)C[C@H]3O[C@]34C(=O)O[C@H]2[C@]14C | 7.4% | 
O=C(NCc1ccco1)c1ccc(CS(=O)(=O)Cc2ccc(F)cc2)o1 | -3.7% | 
COc1ccc(-c2nc3cnc(N(C)C)nc3n(Cc3cccs3)c2=O)cc1 | -2.8% | 
COc1ccccc1-c1nc(C(F)(F)F)c(OC)o1 | -3.4% | 
CC(C)c1ccc(NS(=O)(=O)c2cn(C)c(=O)n(C)c2=O)cc1 | 9.52% | 
CCCCOc1ccc(Cl)cc1CSc1nncn1N | -1.71% | 
CCCCSc1nnc(-c2ccc(NC(=O)CC)cc2)n1C | -3% | 
COc1ccc(S(=O)(=O)N2CCC(C(=O)N3CCc4ccccc4C3)CC2)cc1OC | -5.79% | 
Cc1ccccc1C(=O)NCCN=C1NS(=O)(=O)c2ccccc21 | 7.01% | 
COc1cc(C2C(C#N)=C(C)NC3=C2C(=O)CC(C)(C)C3)ccc1O (stereo not given) | -0.562% | 
CCC(=O)Nc1ccccc1N1CCN(S(C)(=O)=O)CC1 | -0.929% | 
CC(C)(C)C(=O)CCN1C(=O)C2(OCCO2)c2ccccc21 | -1.15% | 
Cc1cccc(C)c1NC(=O)N1CC=C(n2c(=O)[nH]c3ccccc32)CC1 | -0.392% | 
COc1cccc(-n2c(Cc3cc(=O)[nH]c(=O)[nH]3)nnc2SCC(=O)Nc2ccccc2)c1 | 11.9% | 
CCNS(=O)(=O)c1ccc(NC(=O)Nc2cccc(C(F)(F)F)c2)cc1 | 19.8% | 
CCOC(=O)c1ccc(N2C(=O)CC(N3CCC(C(=O)OCC)CC3)C2=O)cc1 (stereo not given) | 6.93% | 
CCCn1c(SCC(N)=O)nnc1C(C)C | -2.16% | 
CCOC(=O)c1nnn(-c2nc(OC)nc(N(C)C)n2)c1-c1ccccc1 | -6.24% | 
COc1ccccc1-n1nnnc1S(=O)(=O)Cc1ccc(Cl)cc1 | 1.38% | 
Nc1scc(-c2ccncc2)c1Cl | -0.348% | 

SMILES | activity change, negative = inhibition | Potency
C#CCN1C(=O)C(O)(CC(=O)c2cc(OC)ccc2OC)c2ccccc21 (stereo not given) | -7.87% | 
Fc1ccccc1CCNc1nnnn1-c1ccccc1 | -2.77% | 
O=S(=O)(Nc1ccc2nc(-c3ccco3)[nH]c2c1)c1ccccc1 | -0.749% | 
COCCCNC(=O)c1ccc(CNS(=O)(=O)c2ccc(NC(C)=O)cc2)cc1 | 0.576% | 
O=C(NCC1CCCO1)C(C(=O)c1ccccc1)n1cc(Cl)ccc1=O (stereo not given) | 7.55% | 
O=C(CS(=O)(=O)c1cn(Cc2cccc(F)c2)c2ccccc12)N1CCCCC1 | -1.35% | 
CCOC(=O)c1cc(-c2nnc(-c3cc(OC)c(OC)c(OC)c3)o2)c(C)nc1C | 3.14% | 
O=C(Cn1ccc(=O)[nH]c1=O)Nc1ccc(C(=O)O)c(O)c1 | -5.4% [at 5.75 µM] | 
C[C@H]1O[C@@H](CC(=O)O)Cc2c1c(O)c1c(O)cc(-c3cc(=O)c4c(=O)c5c(c(=O)c=4c3=O)C[C@H](CC(=O)O)O[C@@H]5C)c(O)c1c2O | -3.2% [at 5.75 µM] | 
Cc1ccc(-n2nc(-c3ccco3)cc2C(=O)NCc2cccnc2)cc1 | -4.9% | 
CCOC(=O)c1cccc(NC(=O)CN(c2ccc(C)cc2)S(=O)(=O)c2c(C)noc2C)c1 | inactive | 
CCCn1c(-c2ccc(F)cc2)nc2c(NC3CCN(Cc4ccccc4)C3)nc(C)nc21 (stereo not given) | 13.7% | 
COC(=O)c1oc2ccc(Br)cc2c1NC(C)=O | 9.99% | 
N#Cc1c2c(c(N3CCN(CCO)CC3)n3c1nc1ccccc13)CCCC2 | -1.69% | 
NC(=S)c1ccc(C(N)=S)o1 | -5.48% | 
Cc1cccc2cc(CN(Cc3nnnn3Cc3ccccc3)C3CCCC3)c(=O)[nH]c12 | 30.9% | 
Cc1cc(Br)ccc1NC(=O)C1CCCO1 (stereo not given) | -2.73% | 
COc1ccc(OCC(=O)N2CCN(C(=O)c3cccs3)CC2)cc1 | -6.48% | 
Cn1cccc1C1(C(F)(F)F)NCCNC1=O (stereo not given) | -0.082% | 
CCCCCCCCCCCC(=O)O[C@H](CC(=O)O)C[N+](C)(C)C | -4.2% | 
O=C(O)CSCNC(=O)CC12CC3CC(CC(C3)C1)C2 | -1.26% | 
CCC(C)(C)n1nnnc1C(c1cccs1)N1CCN(c2nc3ccccc3s2)CC1 (stereo not given) | 0.863% | 
